Assay results reported in PubChem BioAssay (EPA / NIEHS).
Inconclusive results are not listed. Calls of active or inactive are those of the source. The calls were made as follows, unless noted: active = hit-call score of the fitted dose curve at least 0.9, where 1 is the maximum; inactive = score below 0.9.

How the values were obtained:
[1] = ATG_PXRE_CIS: Attagene CIS-FACTORIAL HepG2 Assay for human Pregnane X Receptor Element (PXRE) (AID 2282957); conditions: HepG2 Attagene CIS-FACTORIAL PXRE reporter, mRNA; actives raise or lower the signal
Summary of the method: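 Transiently transfected HepG2 cells were dosed and incubated for 24 h. RNA was then isolated, DNase-treated, reverse-transcribed and reporter sequences amplified. Labeled, HpaI-digested fragments were quantified by capillary electrophoresis against DMSO.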

[2] = ATG_PPRE_CIS: Attagene CIS-FACTORIAL HepG2 Assay for human Peroxisome Proliferator-activated Response Element (PPRE) (AID 2282958); conditions: HepG2 PPRE cis-element reporter, Attagene transcription factor profiling; actives raise or lower the signal
Summary of the method: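 Read-out: fluorescent reporter mRNA fragments resolved by capillary electrophoresis after RT-PCR. HepG2 cells carried transiently transfected PPRE-driven cis reporter constructs and were dosed for 24 h; gain or loss of signal fitted relative to DMSO.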

[3] = ATG_Sox_CIS: Attagene CIS-FACTORIAL HepG2 Assay for human SRY-box transcription factor (SOX) (AID 2282960); conditions: HepG2 Attagene cis-factorial SOX reporter, mRNA; actives raise or lower the signal
Summary of the method: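 Read-out: fluorescent RT-PCR products of SOX1-linked reporter transcripts resolved by capillary electrophoresis, fitted bidirectionally against DMSO. Transiently transfected HepG2 cells, 24 h after chemical exposure, endogenous transcription factor activity.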

[4] = target: Transcription factor Sp1 (Homo sapiens) (UniProt P08047); experiment: ATG_Sp1_CIS: Attagene CIS-FACTORIAL HepG2 Assay for human Specificity Protein 1 (Sp1) (AID 2282961); conditions: HepG2 Sp1 cis-reporter transcription, actives raise or lower the signal
Sequence of Transcription factor Sp1 (Homo sapiens) (P08047 whole entry, looked up): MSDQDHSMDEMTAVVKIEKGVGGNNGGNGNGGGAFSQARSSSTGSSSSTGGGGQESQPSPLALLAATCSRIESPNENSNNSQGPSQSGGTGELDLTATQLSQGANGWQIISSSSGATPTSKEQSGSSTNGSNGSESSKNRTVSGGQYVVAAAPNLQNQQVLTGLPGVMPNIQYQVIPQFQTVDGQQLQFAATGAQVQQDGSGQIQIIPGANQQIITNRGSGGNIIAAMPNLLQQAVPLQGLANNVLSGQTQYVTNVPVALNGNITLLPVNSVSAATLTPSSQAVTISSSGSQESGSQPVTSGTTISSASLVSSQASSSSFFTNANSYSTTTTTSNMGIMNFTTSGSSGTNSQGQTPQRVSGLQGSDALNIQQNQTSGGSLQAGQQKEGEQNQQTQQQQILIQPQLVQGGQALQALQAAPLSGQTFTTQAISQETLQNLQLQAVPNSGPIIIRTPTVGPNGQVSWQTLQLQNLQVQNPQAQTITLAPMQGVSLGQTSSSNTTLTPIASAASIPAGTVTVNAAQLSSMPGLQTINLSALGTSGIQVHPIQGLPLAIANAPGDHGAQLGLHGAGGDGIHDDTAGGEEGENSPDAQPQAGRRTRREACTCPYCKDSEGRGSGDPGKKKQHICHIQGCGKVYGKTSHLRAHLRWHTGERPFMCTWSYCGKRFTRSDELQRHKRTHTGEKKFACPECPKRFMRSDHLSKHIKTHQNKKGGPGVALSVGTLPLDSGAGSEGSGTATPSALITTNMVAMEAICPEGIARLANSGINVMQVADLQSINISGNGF
Summary of the method: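 Read-out: fluorescence of 6-FAM-labeled, HpaI-digested RT-PCR products separated by capillary electrophoresis. HepG2 cells carried transfected cis-element reporter units and were exposed to chemicals for 24 h; gain or loss of signal fitted relative to DMSO.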

[5] = ATG_SREBP_CIS: Attagene CIS-FACTORIAL HepG2 Assay for human Sterol Regulatory Element Binding (SREBP) (AID 2282962); conditions: HepG2 Attagene cis-factorial SREBP reporter, mRNA; actives raise or lower the signal
Summary of the method: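 HepG2 cells transiently transfected with multiplexed cis-promoter reporter units sensing endogenous transcription factors; reporter mRNA measured 24 h after dosing by RT-PCR, 6-FAM labeling, HpaI digestion and capillary electrophoresis. Bidirectional fit versus DMSO.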

[6] = target: Signal transducer and activator of transcription 3 (Homo sapiens) (UniProt P40763); experiment: ATG_STAT3_CIS: Attagene CIS-FACTORIAL HepG2 Assay for human Signal Transducer and Activator of Transcription 3 (STAT3) (AID 2282963); conditions: HepG2, Attagene cis-factorial STAT3 reporter transcription; actives raise or lower the signal
Sequence of Signal transducer and activator of transcription 3 (Homo sapiens) (P40763 whole entry, looked up): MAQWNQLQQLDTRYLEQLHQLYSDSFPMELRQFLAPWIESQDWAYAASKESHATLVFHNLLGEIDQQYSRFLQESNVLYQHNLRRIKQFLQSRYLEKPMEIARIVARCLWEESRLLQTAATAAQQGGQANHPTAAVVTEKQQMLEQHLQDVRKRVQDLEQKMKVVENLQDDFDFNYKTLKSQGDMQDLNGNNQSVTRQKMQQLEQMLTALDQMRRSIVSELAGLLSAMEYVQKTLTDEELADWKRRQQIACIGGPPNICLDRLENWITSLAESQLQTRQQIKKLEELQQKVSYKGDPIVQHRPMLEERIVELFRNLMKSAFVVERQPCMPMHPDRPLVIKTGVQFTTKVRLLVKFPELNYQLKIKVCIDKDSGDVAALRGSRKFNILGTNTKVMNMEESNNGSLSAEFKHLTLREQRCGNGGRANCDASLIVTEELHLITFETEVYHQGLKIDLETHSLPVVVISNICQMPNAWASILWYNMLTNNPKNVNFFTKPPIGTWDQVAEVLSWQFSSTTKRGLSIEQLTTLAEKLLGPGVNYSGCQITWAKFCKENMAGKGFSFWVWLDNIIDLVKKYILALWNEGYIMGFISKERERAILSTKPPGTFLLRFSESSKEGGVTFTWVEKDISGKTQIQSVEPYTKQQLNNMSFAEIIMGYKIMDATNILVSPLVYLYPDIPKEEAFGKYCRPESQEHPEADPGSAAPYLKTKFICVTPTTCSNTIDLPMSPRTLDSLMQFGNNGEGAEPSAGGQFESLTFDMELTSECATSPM
Summary of the method: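 HepG2 cells transiently transfected with cis-element-driven multiple reporter transcription units; after 24 h chemical exposure, reporter mRNA measured by RT-PCR, 6-FAM primer-extension labelling, HpaI digestion and capillary electrophoresis. Bidirectional fitting versus DMSO baseline.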

[7] = ATG_TA_CIS: Attagene CIS-FACTORIAL HepG2 Assay for human TA Basal Promoter (AID 2282964); conditions: HepG2 Attagene CIS-factorial TA basal promoter reporter; actives raise or lower the signal
Summary of the method: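 Transient MRTU transfection of HepG2 preceded 24 h compound exposure. Reporter mRNA levels were then read by RT-PCR with capillary electrophoresis, and this background-control endpoint was fitted bidirectionally to DMSO.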

[8] = ATG_TCF_b_cat_CIS: Attagene CIS-FACTORIAL HepG2 Assay for human T-Cell-Factor with beta-catenin (TCF/b-cat) (AID 2282965); conditions: HepG2 TCF/beta-catenin cis-reporter transcription, actives raise or lower the signal
Summary of the method: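 HepG2 cells transiently transfected with multiple cis-promoter-regulated reporter transcription units, so endogenous transcription factor activity is measured. Reporter mRNA read 24 hours after dosing by RT-PCR, fluorescent labelling and capillary electrophoresis; bidirectional fitting against DMSO.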

[9] = ATG_TAL_CIS: Attagene CIS-FACTORIAL HepG2 Assay for human TAL Basal Promoter (AID 2282966); conditions: HepG2 Attagene cis-factorial TAL promoter reporter; actives raise or lower the signal;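 also: background control endpoint measuring basal TAL promoter reporter mRNA not a specific factor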
Summary of the method: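 Readout: reporter mRNA, fluorescence by CE. System: HepG2, transient multi-reporter transfection, endogenous TF activity. Exposure: 24 h. Analysis: bidirectional, DMSO-normalized; background control.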

[10] = ATG_TGFb_CIS: Attagene CIS-FACTORIAL HepG2 Assay for human Transforming Growth Factor (TGF) (AID 2282967); conditions: HepG2 Attagene CIS TGFb reporter, mRNA transcription; actives raise or lower the signal
Summary of the method: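 After a 24-hour incubation with compound, transfected HepG2 cells were lysed for RNA; reporter cDNA was amplified, fluorescently end-labeled and separated by CE. DMSO served as baseline for bidirectional fits.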

[11] = ATG_VDRE_CIS: Attagene CIS-FACTORIAL HepG2 Assay for human Vitamin D Receptor Element (VDRE) (AID 2282968); conditions: HepG2 VDRE cis-reporter transcription, actives raise or lower the signal
Summary of the method: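 HepG2 cells transiently transfected with cis-element reporter units, dosed 24 h; reporter mRNA measured by RT-PCR, 6-FAM labeling, HpaI digestion and capillary electrophoresis. Activity fitted bidirectionally against DMSO baseline.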

[12] = target: Steroid hormone receptor ERR1 (Homo sapiens) (UniProt P11474); experiment: ATG_ERRa_TRANS: Attagene TRANS-FACTORIAL HepG2 Assay for human Estrogen-Related Receptor alpha (ERRa) (AID 2282971; active = hit-call score of the fitted dose curve at least 0.9, where 1 is the maximum); conditions: HepG2 Attagene TRANS reporter, ERRa transactivation
Sequence of Steroid hormone receptor ERR1 (Homo sapiens) (P11474 whole entry, looked up, the tested form may be a part): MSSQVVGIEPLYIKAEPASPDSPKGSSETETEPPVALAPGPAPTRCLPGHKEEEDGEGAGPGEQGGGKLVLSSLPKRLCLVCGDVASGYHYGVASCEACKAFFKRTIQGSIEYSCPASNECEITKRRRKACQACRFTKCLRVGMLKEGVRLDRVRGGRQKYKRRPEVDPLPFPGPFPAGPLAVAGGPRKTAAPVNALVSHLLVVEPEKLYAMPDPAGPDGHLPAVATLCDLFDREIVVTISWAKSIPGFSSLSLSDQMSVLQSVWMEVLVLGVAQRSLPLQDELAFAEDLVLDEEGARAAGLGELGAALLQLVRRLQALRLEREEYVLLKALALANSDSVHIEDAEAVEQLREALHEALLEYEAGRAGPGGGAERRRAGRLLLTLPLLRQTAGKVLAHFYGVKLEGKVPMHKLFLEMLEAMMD
Summary of the method: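 HepG2 cells were transiently transfected with multiple GAL4-UAS reporter units, then dosed with compound for 24 h. Total RNA was reverse-transcribed, reporter cDNA PCR-amplified and fluorescently labelled, and fragments resolved by capillary electrophoresis; induction was compared with DMSO.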

[13] = target: X-box-binding protein 1 (Homo sapiens) (UniProt P17861); experiment: ATG_Xbp1_CIS: Attagene CIS-FACTORIAL HepG2 Assay for human X-box Binding Protein 1 (XBP1) (AID 2282972); conditions: HepG2 XBP1 cis-element reporter, Attagene multiplex; actives raise or lower the signal
Sequence of X-box-binding protein 1 (Homo sapiens) (P17861 whole entry, looked up): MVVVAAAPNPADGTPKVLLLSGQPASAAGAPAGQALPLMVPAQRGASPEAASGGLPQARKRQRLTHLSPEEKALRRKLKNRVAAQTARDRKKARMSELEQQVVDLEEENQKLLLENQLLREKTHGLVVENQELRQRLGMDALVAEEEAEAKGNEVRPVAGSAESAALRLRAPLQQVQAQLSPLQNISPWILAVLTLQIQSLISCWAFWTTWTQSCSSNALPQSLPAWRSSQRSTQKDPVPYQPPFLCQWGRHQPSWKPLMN
Summary of the method: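 HepG2 cells transiently transfected with multiple cis-element reporter units report endogenous TF activity; 24 h exposure, then reporter mRNA measured by RT-PCR, 6-FAM labelling, HpaI digestion and capillary electrophoresis. Bidirectional fitting versus DMSO.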

[14] = ATG_GAL4_TRANS: Attagene TRANS-FACTORIAL HepG2 Assay for GAL4 (Internal Marker) (AID 2282976; active = hit-call score of the fitted dose curve at least 0.9, where 1 is the maximum); conditions: HepG2 Attagene TRANS GAL4 internal marker reporter
Summary of the method: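 Fluorescence from capillary electrophoresis of labelled RT-PCR products quantifies reporter mRNA induction after 24 h dosing of HepG2 cells carrying transfected GAL4-UAS reporter transcription units. Vehicle DMSO serves as baseline.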

[15] = ATG_M_19_TRANS: Attagene TRANS-FACTORIAL HepG2 Assay for M19 Transcription Factor (Internal Marker) (AID 2282974; active = hit-call score of the fitted dose curve at least 0.9, where 1 is the maximum); conditions: HepG2 Attagene TRANS-FACTORIAL M19 internal marker reporter
Summary of the method: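 24 h chemical exposure of transiently transfected HepG2 (MRTU library). RNA → oligo(dT) RT → PCR → 6-FAM labelling → HpaI cut → CE fluorescence. Positive-direction fit vs DMSO baseline; background internal-marker readout.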

[16] = target: Estrogen receptor (Homo sapiens) (UniProt P03372); experiment: ATG_ERa_TRANS: Attagene TRANS-FACTORIAL HepG2 Assay for human Estrogen Receptor alpha (ERa) (AID 2282970; active = hit-call score of the fitted dose curve at least 0.9, where 1 is the maximum); conditions: HepG2 Attagene TRANS ERa GAL4 reporter, mRNA
Sequence of Estrogen receptor (Homo sapiens) (P03372 whole entry, looked up, the tested form may be a part): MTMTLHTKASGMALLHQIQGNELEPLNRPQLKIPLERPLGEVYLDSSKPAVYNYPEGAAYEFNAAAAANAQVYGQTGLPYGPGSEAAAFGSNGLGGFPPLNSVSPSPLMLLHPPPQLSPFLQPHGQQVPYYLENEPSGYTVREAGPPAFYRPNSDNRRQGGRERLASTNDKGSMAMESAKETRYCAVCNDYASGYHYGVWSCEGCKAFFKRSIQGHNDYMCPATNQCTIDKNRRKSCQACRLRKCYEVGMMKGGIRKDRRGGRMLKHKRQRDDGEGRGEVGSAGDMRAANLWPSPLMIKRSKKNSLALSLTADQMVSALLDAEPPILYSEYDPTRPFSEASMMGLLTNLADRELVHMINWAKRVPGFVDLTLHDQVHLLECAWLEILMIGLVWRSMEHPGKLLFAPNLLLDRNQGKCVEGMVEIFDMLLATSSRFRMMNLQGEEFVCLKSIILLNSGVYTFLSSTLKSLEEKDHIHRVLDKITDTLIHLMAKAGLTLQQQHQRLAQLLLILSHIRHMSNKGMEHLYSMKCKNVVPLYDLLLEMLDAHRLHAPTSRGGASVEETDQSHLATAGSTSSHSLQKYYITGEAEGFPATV
Summary of the method: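 Transactivation via ERa-Gal4 chimera in HepG2; 24 hour incubation; reporter mRNA detected by fluorescence RT-PCR and capillary electrophoresis.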

[17] = target: Glucocorticoid receptor (Homo sapiens) (UniProt P04150); experiment: ATG_GR_TRANS: Attagene TRANS-FACTORIAL HepG2 Assay for human Glucocorticoid Receptor (GR) (AID 2282978; active = hit-call score of the fitted dose curve at least 0.9, where 1 is the maximum;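 also: activators score as hits since higher reporter transcript over DMSO is fitted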); conditions: HepG2 Attagene TRANS GR reporter, mRNA transcription
Sequence of Glucocorticoid receptor (Homo sapiens) (P04150 whole entry, looked up, the tested form may be a part): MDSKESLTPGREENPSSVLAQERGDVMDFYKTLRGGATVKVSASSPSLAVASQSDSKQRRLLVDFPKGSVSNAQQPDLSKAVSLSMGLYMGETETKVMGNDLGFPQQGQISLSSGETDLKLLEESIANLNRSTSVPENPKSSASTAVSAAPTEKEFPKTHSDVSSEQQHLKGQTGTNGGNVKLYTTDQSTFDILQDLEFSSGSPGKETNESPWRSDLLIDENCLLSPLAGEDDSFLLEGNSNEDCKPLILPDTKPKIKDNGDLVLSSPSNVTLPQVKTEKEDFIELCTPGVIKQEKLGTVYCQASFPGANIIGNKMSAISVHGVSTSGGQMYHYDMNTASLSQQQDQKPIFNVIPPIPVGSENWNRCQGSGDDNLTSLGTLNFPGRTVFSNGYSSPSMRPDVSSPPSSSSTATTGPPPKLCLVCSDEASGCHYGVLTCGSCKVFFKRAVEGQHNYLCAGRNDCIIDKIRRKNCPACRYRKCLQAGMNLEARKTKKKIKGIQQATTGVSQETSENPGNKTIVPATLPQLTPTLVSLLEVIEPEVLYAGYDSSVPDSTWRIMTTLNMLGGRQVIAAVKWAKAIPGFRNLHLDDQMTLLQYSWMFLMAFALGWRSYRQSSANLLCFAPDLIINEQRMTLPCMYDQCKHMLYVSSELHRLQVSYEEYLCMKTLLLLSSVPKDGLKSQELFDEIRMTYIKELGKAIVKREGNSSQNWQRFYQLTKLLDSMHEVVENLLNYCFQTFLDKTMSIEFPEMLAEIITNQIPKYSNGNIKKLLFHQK
Summary of the method: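 Transient MRTU transfection of HepG2 (GAL4-UAS reporters, exogenous NR-GAL4 chimeras), 24 h dosing. Readout: reporter transcript via RT-PCR + capillary electrophoresis fluorescence. Positive direction vs DMSO baseline.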

[18] = target: Nuclear receptor subfamily 1 group I member 3 (Homo sapiens) (UniProt Q14994); experiment: ATG_CAR_TRANS: Attagene TRANS-FACTORIAL HepG2 Assay for human Constitutive Androstane Receptor (CAR) (AID 2282969; active = hit-call score of the fitted dose curve at least 0.9, where 1 is the maximum;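 also: activators raise reporter mRNA above DMSO so AC50 marks induction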); conditions: HepG2 Attagene TRANS-FACTORIAL CAR reporter
Sequence of Nuclear receptor subfamily 1 group I member 3 (Homo sapiens) (Q14994 whole entry, looked up, the tested form may be a part): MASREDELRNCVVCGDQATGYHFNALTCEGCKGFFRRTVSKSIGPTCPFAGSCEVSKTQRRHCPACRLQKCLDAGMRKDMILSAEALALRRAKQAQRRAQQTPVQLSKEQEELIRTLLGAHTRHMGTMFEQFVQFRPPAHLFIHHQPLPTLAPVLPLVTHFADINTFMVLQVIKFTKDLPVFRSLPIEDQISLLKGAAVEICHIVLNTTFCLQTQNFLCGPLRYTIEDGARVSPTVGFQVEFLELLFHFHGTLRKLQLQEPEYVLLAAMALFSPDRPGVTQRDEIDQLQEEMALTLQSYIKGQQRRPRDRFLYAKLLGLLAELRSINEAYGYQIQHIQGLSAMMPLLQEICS
Summary of the method: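 HepG2 cells transiently transfected with multiplexed GAL4-UAS reporter units expressing chimeric NR-Gal4 proteins; compound exposure 24 h. Reporter mRNA measured by RT-PCR, 6-FAM labelling, HpaI digestion and capillary electrophoresis; gain-of-signal fitted against DMSO baseline.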

[19] = ATG_RORE_CIS: Attagene CIS-FACTORIAL HepG2 Assay for human RAR-related Orphan Receptor Element (RORE) (AID 2282959); conditions: HepG2 Attagene cis-factorial RORE reporter, mRNA; actives raise or lower the signal
Summary of the method: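 Readout: fluorescent reporter mRNA by RT-PCR plus capillary electrophoresis, 24 h after dosing transfected HepG2 cells. Endogenous transcription factor activity on a cis promoter element is measured. Gain or loss of signal fitted against DMSO.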

Measured: AC50

CCCCCCCCCCCCCCCCCC[N+](C)(C)Cc1ccccc1
active: [2] 79.8 µM | [3] 12.4 µM | [5] 13.2 µM | [6] 88.9 µM | [11] 50 µM
inactive: [1] | [4] | [7] | [8] | [9] | [10] | [12] | [13] | [14]

CCCCCCCCCCCCCCC
inactive: [1] | [3] | [4] | [5] | [6] | [7] | [8] | [9] | [10] | [11] | [13] | [15] | [14]

Cc1ccccc1OCC(=O)O
inactive: [1] | [2] | [3] | [4] | [5] | [6] | [7] | [8] | [9] | [10] | [11] | [16] | [13] | [15] | [17]

OCC(F)(F)C(F)(F)C(F)(F)C(F)(F)C(F)(F)C(F)(F)C(F)(F)C(F)(F)C(F)(F)C(F)(F)C(F)(F)F
active: [16] 62.3 µM
inactive: [1] | [2] | [3] | [4] | [5] | [6] | [7] | [9] | [10] | [11] | [18] | [13] | [17]

NS(=O)(=O)O
inactive: [1] | [2] | [3] | [4] | [5] | [6] | [8] | [9] | [10] | [13] | [14] | [17]

CCCCc1ccc2ccccc2c1S(=O)(=O)O
inactive: [2] | [19] | [3] | [4] | [5] | [6] | [7] | [9] | [10] | [18] | [16] | [13] | [15]

FC(F)(F)C(F)(F)C(F)(F)C(F)(F)I
inactive: [2] | [19] | [3] | [5] | [6] | [7] | [8] | [9] | [10] | [16] | [12] | [13]

Oc1ccc(Cc2ccccc2O)cc1
inactive: [2] | [19] | [3] | [4] | [6] | [7] | [8] | [9] | [10] | [13] | [15] | [17]
active: [11] 64.5 µM | [16] 3.65 µM
